In the library only some 21% were active in any assay of this set; here they are far more common.
CHX counter = Cycloheximide Counterscreen for Small Molecule Inhibitors of Shiga Toxin; AID 2314, 2010; 300,000 compounds, 12% hits; cell reporter, cycloheximide protein synthesis inhibition counterscreen; max response, %; in the data active = max response mostly above about 13%, no sharp cut-off; inactive = mostly below about 14%; note: read at 38.3 µM for the half of the compounds with a filed dose; 0% is about no effect
Pf growth 48h = Primary qHTS for delayed death inhibitors of the malarial parasite plastid, 48 hour incubation; P. falciparum luciferase growth in erythrocytes, 48 h; Potency, µM (doses to about 28.7 µM), without a hit: at the top dose activity change, negative = inhibition, usual class: inhibitors; 310,000 compounds, 5.9% hits; note: potency is the fitted concentration of half-maximal effect; % is set by controls: 0 for no effect and ±100 for the full control effect
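Cell-based growth assay: transgenic P. falciparum expressing firefly luciferase, cultured in red cells within RPMI 1640 containing 0.5% w/v Albumax, 24 mM bicarbonate and gentamycin. A drop in luciferase activity indicates inhibition.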
Pf growth 96h = Primary qHTS for delayed death inhibitors of the malarial parasite plastid, 96 hour incubation. Potency, µM (titrated, usually from 28.7 µM), without a hit: top-dose activity change, negative = inhibition, actives largely listed as inhibitors. AID 504834, 2011. 320,000 compounds, 6.9% hits. P. falciparum luciferase reporter growth, 96 h; note: potency is the fitted concentration of half-maximal effect; % is set by controls: 0 for no effect and ±100 for the full control effect
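Two-generation exposure (96 h) targets delayed-death phenotype. Reporter parasites carrying integrated firefly luciferase, in red cells at 2% hematocrit and 0.05% parasitemia final, kept at 37 C, 5% CO2; luminescence loss indicates inhibition.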
Shiga toxin inh = A qHTS for Small Molecule Inhibitors of Shiga Toxin. Vero cells, Shiga toxin protein synthesis inhibition reporter. inhibition, % at 38.7 µM. 290,000 compounds, 9.2% hits; in the data active = inhibition mostly above about 28%, no sharp cut-off; inactive = mostly below about 43%; note: 0% is about no effect
Numbers without * were called inactive; ? = inconclusive; . = not tested or not shown; [ ] = remark or other dose. Unless noted, calls come from the whole dose curve; as a rule, active = well fitted inhibition curve with a large enough effect; inconclusive = small, poorly fitted or top-dose-only effect, or another doubt; inactive = no such curve, though single readings can be large or run the other way.

SMILES	CHX counter	Pf growth 48h	Pf growth 96h	Shiga toxin inh
CCOC(=O)C1=NNC(C(=O)c2ccc(OC)cc2)C1c1ccccc1 (stereo not given)	13	?	.	-5
CCc1ccc(C(=O)N2CCN(c3ccc(NC(=O)c4cccnc4)cc3)CC2)cc1	-2	1%	28%	-8
Cn1c(C(=O)N2CCCC(C(=O)NCCCc3ccccc3)C2)cc2sccc21 (stereo not given)	10	?	?	36
NC(N)=NCC(O)CN(c1ccccc1)c1ccccc1 (stereo not given)	-1	1.2µM*	1.5µM*	-2
CCn1c(SCC(=O)Nc2ccc(N3CCOCC3)cc2)nnc1C1CC1	.	4%	21%	.
O=C(CCC1CCN(Cc2ccc(C#CCCO)cc2)CC1)NC1CC1	1	12%	29%	-4
O=C(Nc1nc(-c2ccc(S(=O)(=O)N3CCCCCC3)cc2)cs1)c1cccs1	-1	?	43%	16
Cc1cc(C)c(NC(=O)CS(=O)CC(=O)Nc2ccc(-n3cnnn3)c(C)c2)c(C)c1 (stereo not given)	-2	7%	3%	-2
COCCNc1nnc(SCC(=O)Nc2sc3c(c2C(=O)c2ccccc2)CCCC3)s1	-1	?	9.3µM*	-6
CC(C)(C)NC(=O)CN(C(=O)c1snc(C(=O)NC2CCCCC2)c1N)c1ccc(F)cc1	-4	7.4µM*	?	-19
O=C(CN(c1ccc(F)cc1)S(=O)(=O)c1ccc2c(c1)OCCO2)N1CCOCC1	-2	7%	1µM*	-2
CCc1ccc(N2CC(C(=O)OCC(=O)NNC(=O)c3ccccc3)CC2=O)cc1 (stereo not given)	.	6%	14%	.
CN(C)S(=O)(=O)c1cccc(C(=O)NCC(=O)NC2CCN(Cc3ccccc3)CC2)c1	-7	2%	0%	-5
c1ccc(N2CCN(Cc3cn4ccccc4n3)CC2)cc1	1	6%	?	-2
CCCN1C(=O)/C(=C/c2ccc3c(c2)OCO3)NC1=S	11	3%	9.3µM*	5
CCCn1nc(C(=O)NNC(=O)CCCOc2ccc(C)cc2)c2ccccc2c1=O	-2	-3%	-3%	2
Cc1cc(C)c(OCCNC(=O)c2ccccc2Sc2ccccc2C#N)c(C)c1	-2	-22%	?	-12
Cn1c(SCC(=O)O)nnc1-c1ccc2ncccc2c1	2	43%	22%	-10
Cc1cc(C(=O)Nc2c(F)cc(F)cc2Br)n(-c2ccccc2)n1	-3	1%[0.00184 µM]	6%	-4
CC(=O)c1ccc(NC(=O)CSc2nnc(NC(=O)CN3CCOCC3)s2)cc1	18	17%	45%	62*
CC1CC=CC2C1C(=O)N(Cc1ccccc1)C2c1ccoc1 (stereo not given)	13	.	.	-1
O=C(CCC1CCCCC1)NCc1ccncc1	-3	4%	.	-1
COc1ccc(C(=O)O/N=C(\N)Cc2ccc(Cl)cc2)cc1OC	10	7.4µM*	10µM*	23
O=C(CN1CCCC1)NCc1ccccc1	5	-162%	13µM*	-10
CCOC(=O)/C(C#N)=C\c1ccc(OCC(=O)Nc2ccc(C)cc2C)c(OC)c1	3	39%	2.6µM*	-7
SMILES	CHX counter	Pf growth 48h	Pf growth 96h	Shiga toxin inh
O=C(COc1ccccc1[N+](=O)[O-])NCCC1=CCCCC1	9	49%	46%	19
COc1ccc(-c2nc(C#N)c(NCc3cccnc3)o2)cc1OC	-3	?	10µM*	-12
COC(=O)c1ccc(N=NN2CCOCC2)cc1	41*	187%	13%	34*
O=C(NC1CC2CCCC(C1)N2Cc1ccco1)NC12CC3CC(CC(C3)C1)C2 (stereo not given)	-3	?	?	2
Cc1ccccc1C(=O)N1CCC(C(=O)Nc2cccc(S(=O)(=O)N3CCCCC3)c2)CC1	.	15µM*	?	.
CC(=O)Nc1cccc(NC(=O)c2cc(Cl)ccc2Cl)c1	-12	0%	?	-9
CC(C#N)Sc1ncnc2sc(-c3ccccc3)cc12 (stereo not given)	15	-12%	-20%	24
Fc1ccc(NC(=S)Nc2nccs2)cc1	50*	13µM*	0.29µM*	75*
O=C(NCCNC(=O)c1cccc(O)c1)c1cccc(O)c1	-2	54%	?	-12
O=C1c2cccc3c(O)ccc(c23)C(=O)N1Cc1ccccc1	-1	-15%	.	15
O=C(Nc1ccccc1)c1cc2ccccc2o1	26	308%	159%	45*
CCCC(=O)Nc1ccc2oc(-c3cncc(Br)c3)nc2c1	48*	15%	?	58*
Cc1cc(-c2ccc(Br)cc2)n[nH]1	31*	118%	73%	82*
CN1CC(c2ccc(Cl)c(Cl)c2)[C@@]2(COc3ccccc3C2=O)[C@@]12C(=O)Nc1ccccc12 (stereo not given in full)	0	3.3µM*	2.1µM*	-3
CCN1C(=O)[C@@H]2[C@@H](c3ccc(-c4ccc5c(c4)OCO5)cc3)N3CCCC[C@@]3(C(=O)OC)[C@@H]2C1=O	.	?	13µM*	.
Cc1ccc(NCc2ccc(O)c3ncccc23)cc1C	36*	84%	?	54*
COc1ccc(OC)c(NC(=O)CSc2nnc(Cc3cccn3C)n2-c2ccc(F)cc2)c1	-3	13µM*	-13%	21
Cc1cccc(CC(=O)NC2CCN(C)CC2)c1	3	7%	?	.
CSc1nc(C)c(C(=O)C[n+]2ccccc2)cc1C#N	-2	?	-6%	-2
COc1ccc(/C=C/C(=O)NCC(=O)N/N=C/c2cccs2)cc1	-1	31%	2%	2
COc1cccc(/C=N/n2cnc3cc(C)c(C)cc32)c1OC	-2	-14%	2%	27
Cc1ccccc1OCC(O)Cn1c(=N)n(Cc2ccccc2)c2ccccc21 (stereo not given)	-5	?	-17%	-45
Cc1ccc(N(C(=O)c2csnn2)C(C(=O)NC(C)(C)C)c2cccnc2)cc1 (stereo not given)	5	149%	?	-9
O=C(Nc1nc2c(F)cc(F)cc2s1)C1CC1	44*	86%	83%	85*
COc1cc(Br)cc2cc(C(=O)N3CCOCC3)c(=O)oc12	1	39%	3.3µM*	-12
SMILES	CHX counter	Pf growth 48h	Pf growth 96h	Shiga toxin inh
NC(=O)c1cc([N+](=O)[O-])ccc1NCC1CCCCC1	.	-68%	?	.
CCc1ccc2c(CN3CCc4cc(OC)c(OC)cc4C3)cc(=O)oc2c1	9	-25%	?	-7
Cc1cnc(C(=O)N2CCN(S(=O)(=O)c3ccc4ccccc4c3)CC2)cn1	5	.	9.3µM*	27
COCCn1cnc2c1c(=O)n(CC#N)c(=O)n2Cc1ccccc1	-10	-21%	?	-6
Cc1ccc(S(=O)(=O)NC(=NC2CCCCC2)c2ccc(F)cc2)cc1	-1	0%	12%	-9
COc1cccc(C(=O)NC(=S)NCc2ccco2)c1	23*	70%	3.7µM*	40*
